PrP 5UTR inh = inhibition of PrP 5' UTR reporter expression | inhibition, % (no concentration beside the values) | 0.35% of 340,000 active | cell-based PrP 5' UTR mRNA reporter, plate reader | AID 488862; in the data active means inhibition above about 52%; further: 0 = median of the neutral control wells
Mtb hypoxia rep = inhibitors of hypoxia-regulated fluorescent reporter in Mycobacterium tuberculosis | M. tuberculosis hypoxia-regulated fluorescent reporter, fluorescence | fluorescence inhibition, % (concentration not given with the values) | 0.1% of 300,000 active | AID 1159583; in the data active means fluorescence inhibition mostly above about 23%, no sharp cut-off; inactive means mostly below about 17%
SSB-PriA inh = K. pneumoniae PriA-SSBct interaction inhibition. inhibition, % at 33 µM. AID 1272365. AlphaScreen SSBct-PriA binding, biotinylated peptide. 0.6% of 430,000 active; in the data active means inhibition mostly above about 37%, no sharp cut-off; inactive means mostly below about 20%;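 further: plate controls were negative control peptide for no effect and reference peptide for full effect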
TcdB inh = TcdB glycohydrolase inhibition; TcdB glycohydrolase enzymatic assay, plate reader; AID 652162; inhibition, % at 9.99 µM; 0.24% of 350,000 active; P18177; in the data active means inhibition above about 10%
FadD28 FP inh = M. tuberculosis FadD28 bisubstrate binding inhibition; FadD28 bisubstrate probe binding, fluorescence polarization; inhibition, % at 12.5 µM; 0.22% of 360,000 active; in the data active means inhibition above about 8.5%, passing the limit was not always enough
Mtb BioA inh = BioA (M. tuberculosis) enzyme inhibition; purified M. tuberculosis BioA enzyme, plate reader; inhibition, % at 9.99 µM; 0.096% of 360,000 active; AID 602481; in the data active means inhibition above about 40%
PrP UTR cherry = prion 5' UTR mRNA inhibition, cherry-pick retest. shares compounds with PrP 5UTR inh. cell-based prion protein 5' UTR reporter, plate reader. inhibition, % at 2.5 µM. 48% of 1,100 active; in the data active means inhibition above about 54%
Numbers without * were called inactive; ! = a repeat was not active. Most compounds without a hit are left out; they make up all but 1% or so of the library.

What do the screens show for `COc1ccc(-c2cc(C(F)F)n3ncc(C(=O)N4CCCc5ccccc54)c3n2)cc1`?
PrP 5UTR inh: -23; Mtb hypoxia rep: -12; SSB-PriA inh: -12; TcdB inh: -9; FadD28 FP inh: -3; Mtb BioA inh: -1

How did c1ccc(-c2ccc(-c3nc(-c4ccccn4)no3)cc2)cc1 do in these assays?
PrP 5UTR inh: 89*; Mtb hypoxia rep: 2; SSB-PriA inh: -17; TcdB inh: 2; FadD28 FP inh: -1; Mtb BioA inh: 2; PrP UTR cherry: 91*

How did Clc1ccc(CN2CCN(N=Cc3cccnc3)CC2)cc1 do in these assays?
Mtb hypoxia rep: 5; SSB-PriA inh: 18

What do the screens show for `Cc1ccc(OCC(=O)Nc2ccc([N+](=O)[O-])cn2)cc1C`?
PrP 5UTR inh: -20; Mtb hypoxia rep: 4; SSB-PriA inh: 3; FadD28 FP inh: -1; Mtb BioA inh: 0

How did O=C(COc1ccccc1F)NCCn1ccnc1-c1ncccn1 do in these assays?
SSB-PriA inh: 23

How did Cc1cc(C(=O)COC(=O)C2=COCCO2)c(C)n1-c1ccccc1 do in these assays?
PrP 5UTR inh: 82*; Mtb hypoxia rep: 13; SSB-PriA inh: -16; TcdB inh: 2; FadD28 FP inh: -4; PrP UTR cherry: 86*

Results for CCOC(=O)C(C#N)=c1sc(=C2C=Cc3ccccc3N2CC)c(=O)n1CC ?
SSB-PriA inh: -4

Results for COc1ccc(OC)c(Nc2c3c(nc4ccccc24)CCC3)c1 ?
PrP 5UTR inh: 74*; Mtb hypoxia rep: 5; SSB-PriA inh: 24; TcdB inh: 1; FadD28 FP inh: -3; Mtb BioA inh: 3; PrP UTR cherry: 87*

What do the screens show for `O=C(Nc1c(-c2cccs2)nc2ccccn12)c1ccccc1F`?
PrP 5UTR inh: 82*; Mtb hypoxia rep: 4; SSB-PriA inh: 1; TcdB inh: 2; FadD28 FP inh: -1; PrP UTR cherry: -25

How did C[C@@H]1CN([C@@H](C)CO)S(=O)(=O)c2ccc(-c3ccncc3)cc2O[C@H]1CN(C)Cc1cncnc1 do in these assays?
TcdB inh: 0; Mtb BioA inh: 2

Results for O=c1cc(-c2ccc(Cl)c(Cl)c2)[nH][nH]1 ?
PrP 5UTR inh: 57*; Mtb hypoxia rep: 0; SSB-PriA inh: -5; FadD28 FP inh: 2; Mtb BioA inh: -2; PrP UTR cherry: -20

How did O=C(NCc1ccccc1)c1ccc2c(=O)n(CC3CCCO3)c(=S)[nH]c2c1 (stereo unspecified) do in these assays?
PrP 5UTR inh: -73; Mtb hypoxia rep: 10; SSB-PriA inh: -4; FadD28 FP inh: -7; Mtb BioA inh: -1

How did O=C(NCc1cccnc1)C1CCN(S(=O)(=O)c2cccc(C(F)(F)F)c2)CC1 do in these assays?
PrP 5UTR inh: -9; Mtb hypoxia rep: 7; SSB-PriA inh: 0; TcdB inh: 1; FadD28 FP inh: -4; Mtb BioA inh: 3

How did c1ccc2nc(-c3ccc(N4CCOCC4)cc3)ccc2c1 do in these assays?
PrP 5UTR inh: 75*; Mtb hypoxia rep: 3; SSB-PriA inh: -15; FadD28 FP inh: -1; PrP UTR cherry: 67*

What do the screens show for `N/C(=N\OC(=O)c1ccc([N+](=O)[O-])cc1Cl)c1ccccn1`?
PrP 5UTR inh: 65*; TcdB inh: -10; FadD28 FP inh: -3; Mtb BioA inh: 0; PrP UTR cherry: inconclusive

What do the screens show for `O=C(COc1ccc([N+](=O)[O-])cc1)Nn1cnnc1`?
PrP 5UTR inh: -23; Mtb hypoxia rep: 1; SSB-PriA inh: 0; TcdB inh: 1; FadD28 FP inh: 0

How did Cc1c(C=NNC(=O)C2COc3ccccc3O2)c2ccccc2n1C (stereo unspecified) do in these assays?
Mtb hypoxia rep: 9; SSB-PriA inh: -1

What do the screens show for `COc1ccc(-n2c(Cc3cc(=O)[nH]c(=O)[nH]3)nnc2SCC(=O)Nc2ccccc2)cc1`?
PrP 5UTR inh: 57*; SSB-PriA inh: -11; TcdB inh: 1; FadD28 FP inh: 0; Mtb BioA inh: 1; PrP UTR cherry: 9

Results for C[C@@H]1O[C@@H](O[C@H]2C[C@@H](O)[C@]3(CO)[C@H]4[C@H](O)C[C@]5(C)[C@@H](C6=CC(=O)OC6)CC[C@]5(O)[C@@H]4CC[C@]3(O)C2)[C@H](O)[C@H](O)[C@H]1O ?
PrP 5UTR inh: 92*; SSB-PriA inh: -8; FadD28 FP inh: -1; Mtb BioA inh: 0; PrP UTR cherry: 90*

How did Cc1ccc(S(=O)(=O)NCc2ccccc2)s1 do in these assays?
PrP 5UTR inh: -7; Mtb hypoxia rep: -8; SSB-PriA inh: -21; TcdB inh: 1; FadD28 FP inh: 0; Mtb BioA inh: -2

Results for O=C1N(Cc2cccc(Cl)c2)C[C@@H]2C[C@@H](c3ccc4nonc4c3)N3CCC[C@@]123 ?
PrP 5UTR inh: -3; Mtb hypoxia rep: -1; SSB-PriA inh: 0; TcdB inh: 2; FadD28 FP inh: -2; Mtb BioA inh: -2

Results for CC(=NNC(=O)CCC(=O)Nc1ccc(C)c(C)c1)c1cccs1 ?
Mtb hypoxia rep: 0; SSB-PriA inh: -17

How did O=C(c1ccccc1)N1C[C@H]2[C@@H](c3ccccc31)[C@H](CO)N2C(=O)CN1CCOCC1 do in these assays?
TcdB inh: 0; Mtb BioA inh: -8

What do the screens show for `COc1cccc(/C=N/Nc2ccc(C(=O)O)cc2)c1O`?
PrP 5UTR inh: 88*; TcdB inh: -11; FadD28 FP inh: 1; PrP UTR cherry: 90*

What do the screens show for `COc1ccc(NC(=O)C/C(C)=N/NC(=O)c2ccncc2)c([N+](=O)[O-])c1`?
PrP 5UTR inh: 54*; TcdB inh: -8; FadD28 FP inh: 2; Mtb BioA inh: -1; PrP UTR cherry: -17

How did Cn1nnc2cc(C(=O)NC3CCCCC3)ccc21 do in these assays?
PrP 5UTR inh: 75*; SSB-PriA inh: -3; FadD28 FP inh: 1; Mtb BioA inh: 14; PrP UTR cherry: 83*

Results for O=C(CSc1nc2c(c(=O)n1-c1ccc(Cl)cc1)SCC2)N1CCCC1 ?
PrP 5UTR inh: -22; Mtb hypoxia rep: 3; SSB-PriA inh: -12; FadD28 FP inh: -2; Mtb BioA inh: 2

Results for CNC(=O)COC(=O)/C=C/c1cccc(F)c1 ?
PrP 5UTR inh: 58*; Mtb hypoxia rep: 2; SSB-PriA inh: -10; TcdB inh: 2; FadD28 FP inh: -2; Mtb BioA inh: 0; PrP UTR cherry: -10

How did CCOC(=O)c1n[nH]n2c1nc(=S)c1ccccc12 do in these assays?
PrP 5UTR inh: -4; SSB-PriA inh: -23; TcdB inh: 1; FadD28 FP inh: 0; Mtb BioA inh: -2

How did COc1ccc(OC)c(C(=O)Nc2nc(-c3ccccn3)cs2)c1 do in these assays?
SSB-PriA inh: -5

Compound activity as filed in PubChem.
